High-throughput results as filed in PubChem BioAssay.
VDR inh – vitamin D3 receptor (human) inhibition | VDR-SRC2-3 peptide fluorescence polarization, 2 h | Potency, µM, for inactives: max response, negative = inhibition, most hits filed as inhibitors | actives 0.93% (n = 400,000) | AID 504847; also: % is scaled to controls: 0 for no effect and ±100 for the full control effect
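FP read-out; VDR + SRC2-3 coactivator peptide; 23 nl compound by pintool; 2 h RT incubation; reagents held at 4 deg C, protected from light.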
HP1b binding inh – HP1-beta chromodomain-methylated histone interaction inhibition; actives 0.56% (n = 390,000); P83916; Potency, µM (series often up to 114 µM), for the others: at the top dose activity change, negative = inhibition, hits mostly inhibitors; AlphaScreen HP1-beta / biotin-H3K9me3 peptide binding; also: nearly all actives have a fitted effect of over 70% in size
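AlphaScreen: HP1-beta (50 nM) preformed 30 min with biotin-H3(1-18)K9me3 peptide (50 nM) in PBS pH 7.4, 0.01% Tween-20. Compound added for 30 min at RT, then streptavidin donor/nickel chelate acceptor beads (10 ug/mL) for 30 min.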
L3MBTL1 inh – blocks human L3MBTL1 | Potency, µM (highest dose often 57.1 µM), for the others: at the top dose activity, negative = inhibition, hits mostly inhibitors | Q9Y468 | AlphaScreen L3MBTL1–H3K9me1 peptide binding | actives 0.66% (n = 230,000) | AID 485360; also: % is scaled to controls: 0 for no effect and ±100 for the full control effect; nearly all actives have a fitted effect of over 60% in size
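First, the protein-peptide complex forms for 30 min at room temperature (L3MBTL1 50 nM, biotinylated H3K9me1 peptide 75 nM). Next, compounds are pin-transferred and incubated 30 min. Finally, AlphaScreen beads are added and read after 30 min.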
BAZ2B block – inhibitors of human BAZ2B bromodomain. Q9UIF8. AlphaScreen BAZ2B-H3K14Ac peptide displacement. Potency, µM (doses to about 114 µM), without a hit: top-dose activity change, negative = inhibition, actives largely listed as inhibitors. actives 4.4% (n = 360,000). AID 504333; also: % is scaled to controls: 0 for no effect and ±100 for the full control effect; nearly all actives have a fitted effect of over 60% in size
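BAZ2B (50 nM) with biotin-H3(5-23)K14Ac peptide (50 nM) in PBS pH 7.4, 0.01% Tween-20, preformed 30 min, then compound 30 min at room temperature; top concentration 110uM. AlphaScreen streptavidin donor/nickel chelate acceptor beads (10 ug/mL final), 20 min dark, signal read.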
PLK1 PBD inh – PLK1 (human) polo-box domain binding inhibition; AID 720504; Plk1 PBD binding of FITC phosphopeptide, fluorescence polarization; actives 2.8% (n = 360,000); Potency, µM, for the others: max response, negative = inhibition, usual class: inhibitors; also: series mostly up to about 57 µM; % is scaled to controls: 0 for no effect and ±100 for the full control effect; nearly all actives have a fitted effect of over 65% in size
Target sequence (P53350 whole entry, looked up, the tested form may be a part): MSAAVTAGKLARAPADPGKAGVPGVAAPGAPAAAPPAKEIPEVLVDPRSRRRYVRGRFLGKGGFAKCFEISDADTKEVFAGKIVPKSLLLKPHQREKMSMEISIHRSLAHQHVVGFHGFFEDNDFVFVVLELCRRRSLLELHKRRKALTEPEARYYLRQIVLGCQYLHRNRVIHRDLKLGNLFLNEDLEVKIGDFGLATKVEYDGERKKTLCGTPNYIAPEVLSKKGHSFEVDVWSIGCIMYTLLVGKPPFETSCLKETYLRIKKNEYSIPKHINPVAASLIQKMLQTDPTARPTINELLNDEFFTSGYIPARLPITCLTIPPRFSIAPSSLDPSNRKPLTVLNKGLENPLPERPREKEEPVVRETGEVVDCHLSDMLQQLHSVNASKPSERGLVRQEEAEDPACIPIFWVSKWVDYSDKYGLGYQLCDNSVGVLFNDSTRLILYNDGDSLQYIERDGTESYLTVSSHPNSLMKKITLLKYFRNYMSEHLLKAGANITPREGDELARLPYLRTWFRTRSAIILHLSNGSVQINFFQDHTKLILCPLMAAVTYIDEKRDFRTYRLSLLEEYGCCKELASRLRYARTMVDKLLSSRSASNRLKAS
JMJD2A Tudor – inhibitors of human JMJD2A Tudor domain | AlphaScreen JMJD2A-Tudor / H3K4me3 peptide binding | actives 4.4% (n = 390,000) | Potency, µM (top dose mostly 114 µM), for the others: at the highest dose activity change, negative = inhibition, actives largely listed as inhibitors | O75164; also: % is scaled to controls: 0 for no effect and ±100 for the full control effect; nearly all actives have a fitted effect of over 50% in size
The depositor's hits bear a star; ? = inconclusive; / = no result given; [ ] = dose if it differs, or a comment. This is a sample that favours compounds with a hit; in the whole collection about 6.9% have one here. Calls follow the shape of the dose curve; as a rule, active = well fitted curve in the direction sought with a large enough effect; inconclusive = small, poorly fitted or top-dose-only effect, or another doubt; inactive = no such curve, though single readings can be large; an effect the other way counts as inactive or inconclusive. Potency is read from the fitted curve at half-maximal effect.

SMILES	VDR inh	HP1b binding inh	L3MBTL1 inh	BAZ2B block	PLK1 PBD inh	JMJD2A Tudor
Cc1nc2ccccn2c1-c1ccnc(=S)[nH]1	?	40.1%	4.0%	-30.1%	26.7µM*	-24.1%
COc1cc([N+](=O)[O-])cc(/C=N/NC(=O)CSc2ccccn2)c1O	2.2%	24.9%	/	?	-3.1%	79.4µM*
Cn1cccc1/C=N/NC(=O)c1cccs1	18.7%	14.7%	/	-34.5%	-0.5%	-8.9%
CC(C)C[C@@H](CN)NC(=O)c1nc[nH]c1C(=O)N[C@@H](CC(=O)O)C(=O)CNC[C@H](C)NC(=O)c1nc[nH]c1C(=O)N[C@@H](CC(=O)O)C(=O)O	-10.6%	89.4%	/	/	-14.5%	89.1µM*
CCSC1(SCC)N=C(N)C2(C#N)C(c3ccc(F)cc3)C12C#N (stereo not drawn)	89.1µM*	44.0%	2.7%	-22.9%	9.47µM*	-6.5%
Cc1ccc(C)c(Cn2c(=O)n(C(C)C)c(=O)c3oc4ccccc4c32)c1	-7.8%	27.8%	/	0.7%	/	-13.6%
O=C(N/N=C/c1ccccc1Cl)c1ccncc1	-21.5%	23.2%	8.8%	8.3%	-12.0%	-7.8%
O=C(c1ccco1)n1c(=S)nc2ccccn21	?	-25.2%	6.9%	6.4%	25.1µM*	-27.0%
O=C(NCCNC(=O)c1ccccc1Cl)c1ccco1	-27.7%	-2.7%	/	15.9%	?	79.4µM*
COc1ccc(C(=O)C2CCCN(Cc3cccn3-c3cccnc3)C2)cc1OC (stereo not drawn)	-2.3%	-13.5%	-21.1%	-26.9%	-4.2%	-35.9%
O=C(Nc1cc(C(F)(F)F)ccc1Cl)[C@H](O)CCc1ccccc1	/	/	/	/	/	26.0%
O=C(CCCN1C(=O)/C(=C/c2ccccc2Cl)SC1=S)Nc1cccnc1	-5.5%	-17.1%	/	?	-9.6%	22.4µM*
Cc1cccc(NC(=O)c2sc3nc(N)c(C#N)cc3c2N)c1	-7.1%	12.5%	-4.2%	-9.7%	-16.4%	35.5µM*
CCOc1cc(/C=C2\C(=N)N3N=C(S(=O)(=O)CC)SC3=NC2=O)ccc1OC(=O)c1ccco1	10.3%	28.4%	/	?	?	-4.7%
O=C1/C(=C\c2ccc(Br)cc2)SC(=S)N1NS(=O)(=O)c1ccccc1	-1.1%	-8.7%	/	-9.2%	21.2µM*	?
COCCNC(=S)Nc1ccc(N2CCCCC2)cc1	31.6µM*	?	/	50.1µM*	3.77µM*	?
Cc1ccc(C(=O)NCC(=O)OCC(=O)/C=C2\N(C)c3ccccc3C2(C)C)cc1C	?	-15.0%	-1.7%	-0.8%	29.9µM*	?
CCN(CC)CCNC(=O)c1[nH]c2ccccc2c1Sc1ccc(Cl)cc1	8.7%	9.9%	/	-1.4%	/	-17.9%
Cc1cc(C)c2c(=O)cc(C(=O)Nc3sc4c(c3C#N)CCCC4)oc2c1	12.4%	9.5%	/	-24.9%	/	-11.5%
O=C(CSc1nccn1Cc1ccccc1)Nc1nc2ccccc2s1	5.0%	-5.0%[57 µM]	/	?	/	50.1µM*
Cc1c(N=Cc2ccc(O)c(Br)c2)cccc1[N+](=O)[O-]	-12.5%	29.7%	-6.1%	-6.7%	-7.5%	-10.3%
O=C(Nc1cc(=O)[nH]c2ncnn12)c1ccc(Cl)cc1Cl	4.1%	15.9%	12.4%	-1.9%	-4.6%	79.4µM*
COc1ccc(S(=O)(=O)N(CC(N)=O)C2CCCCC2)cc1Cl	-16.0%	-7.4%	-5.4%	-38.0%	11.9µM*	-13.7%[11.4 µM]
C[C@@H]1Nc2ccc(Cl)cc2S(=O)(=O)N1	-1.2%	/	/	/	/	/
O=C(N/N=C/c1ccc(F)cc1)c1cc(-c2ccco2)nc2ccccc12	2.9%	22.4µM*	3.55µM*	2.82µM*	?	?
SMILES	VDR inh	HP1b binding inh	L3MBTL1 inh	BAZ2B block	PLK1 PBD inh	JMJD2A Tudor
Cc1ccccc1N(C(=O)c1ccccn1)C(C(=O)NCc1ccccc1)c1ccncc1 (stereo not drawn)	-7.1%	35.8%	/	-10.0%	-6.1%	-6.7%
C/C(=N\Nc1cccc(C(F)(F)F)c1)c1ccc(O)cc1	-10.5%	?	-15.5%	?	-14.4%	44.7µM*
CN(C(=O)c1ccc(N2CCOCC2)c([N+](=O)[O-])c1)C1CCCCC1	-3.3%	23.9%	-3.0%	-7.8%	-7.0%	-9.0%
Cc1oc(-c2ccc(Cl)cc2)nc1CN1CCCC(C(=O)NC2CC2)C1 (stereo not drawn)	?	-13.5%	/	1.4%	21.2µM*	?
c1ccc2c(CN3CCOCC3)c3ccccc3c(CN3CCOCC3)c2c1	2.7%	21.8%	-4.1%	-33.3%	-9.9%	-16.9%
CCN(CC(=O)Nc1ccccc1C(F)(F)F)C(=O)CCOc1ccccc1C	6.7%	23.2%	-1.9%	7.4%	-1.8%	11.7%
Cc1[nH]n(-c2ccccc2)c(=O)c1C(c1cc(Cl)ccc1O)c1c(C)[nH]n(-c2ccccc2)c1=O	?	?	/	?	/	44.7µM*
CCCCn1c(=O)c2oc3ccccc3c2n(Cc2ccc(C)cc2)c1=O	8.8%	29.2%	/	3.1%	/	-2.6%
Nc1ccc(O)cc1C(=O)OCC(=O)c1ccc(C2CCCCC2)cc1	-21.5%	?	-15.0%	39.8µM*	5.3%	?
COc1ccc(/C=N/Nc2nc(=O)[nH]nc2C)cc1[N+](=O)[O-]	0.2%	6.5%	4.5%	2.2%	-7.7%	?
CCCCOC(=O)c1ccc(NC(=O)Cn2nnc3sc4c(c3c2=O)CCCC4)cc1	-0.8%	3.2%	/	-8.4%	/	-29.6%
O=C1C(Br)=C(c2ccccc2)C(c2ccccc2)=C1c1ccccc1	?	?	/	/	2.67µM*	?
O=C(NC[C@@H]1CCCCN1)c1cc(OCC(F)(F)F)ccc1OCC(F)(F)F	-2.1%	/	/	/	/	/
O=C(COC(=O)/C=C/c1ccc([N+](=O)[O-])cc1)NCc1ccco1	-2.3%	18.8%	-1.2%	2.1%	1.9%	-11.3%
CCOC(=O)CSc1nnc(COc2ccc3ccccc3c2)o1	-22.3%	55.4%	18.8%	22.2%	26.7µM*	?
COc1ccc(N2C(=O)C(Cl)=C(Nc3ccccc3OC)C2=O)cc1	-8.3%	-27.7%	-21.3%	?	1.7%	?
O=C(c1ccc(-c2cccc(Cl)c2)o1)N1CCN(c2ccc([N+](=O)[O-])cc2)CC1	?	-9.1%	-4.0%	0.2%	26.7µM*	39.8µM*
COc1ccccc1C(=O)N1CCC(N2CCN(c3ccccc3)CC2)CC1	-7.0%	?	6.5%	50.1µM*	-1.7%	2.51µM*
CCCCOC(=O)C(C)Nc1n[nH]c(=S)[nH]c1=O (stereo not drawn)	-15.2%	-11.2%	/	?	26.7µM*	11.2µM*
